{
  "source": "PubChem BioAssay (NCATS)",
  "note": "Results filed as inconclusive are left out. A number with no mark means an inactive call. Active and inactive are the calls of the source. Calls follow the shape of the dose curve; as a rule, active = well fitted cell-killing curve with a large enough effect; inconclusive = small, poorly fitted or top-dose-only effect, or effect the other way; inactive = no such curve, though single readings can be large or run the other way. Potency is read from the fitted curve at half-maximal effect.",
  "data": [
    {"assay": "Quantitative High-Throughput drug screen in 47 multiple myeloma cell lines against the NCATS MIPE library collection: VP6_DJ cell viability assay (AID 1919867); also: nearly all actives have a fitted effect of over 40% in size", "conditions": "ATP luminescence, 48 h; series mostly up to 45.8 µM; viability (% of DMSO): at the top concentration", "source_text": "PI: Beverly A. Mock Ph.D.\nLaboratory of Cancer Biology and Genetics,\nCenter for Cancer Research, National Cancer Institute,\nNational Institute of Health, Bethesda, Maryland\nDrug resistance and disease progression are common in multiple myeloma (MM) patients, underscoring the need for new therapeutic combinations. […] We hypothesized that effective combinations would reduce MYC expression and enhance p16 activity. […] These preclinical data identify potentially useful drug combinations for evaluation in drug-resistant MM and reveal potential mechanisms of combined drug sensitivity.\nDescribed herein is the primary MIPE qHTS used to cherrypick compounds. Validated compounds were then further tested for potential synergistic activiy.\n[1] Peat TJ, Gaikwad SM, Dubois W, Gyabaah-Kessie N, Zhang S, Gorjifard S, Phyo Z, Andres M, Hughitt VK, Simpson RM, Miller MA, Girvin AT, Taylor A, Williams D, D'Antonio N, Zhang Y, Rajagopalan A, Flietner E, Wilson K, Zhang X, Shinn P, Klumpp-Thomas C, McKnight C, Itkin Z, Chen L, Kazandijian D, Zhang J, Michalowski AM, Simmons JK, Keats J, Thomas CJ, Mock BA. Drug combinations identified by high-throughput screening promote cell cycle transition and upregulate Smad pathways in myeloma. Cancer Lett. 2023 Aug 1;568:216284. doi: 10.1016/j.canlet.2023.216284. Epub 2023 Jun 24. PMID: 37356470; PMCID: PMC10408729.\nSEQUENCE No. (e.g., 1, 2, 3, etc.); […] (e.g., Cells, Incubation, Reagent, etc.); VALUE and DESCRIPTION.\n1; Cells; 5 uL; white, solid bottom 1536-well Greiner assay plate.\n2; Compounds; 23 nL; Kalypsis pin tool (Wako USA) equipped with a 1536-well pin head to transfer to the assay plates.\n3; Incubation; 48 hours; 37C incubation.\n4; Reagent;5uL; CellTiter Glo (Promega).\n5; Detector; 425V; Luminescence; Viewlux PerkinElmer.\nNOTES (numbers refer to Sequence numbers above)\n1. The cell-based screening methods employed in this study were like those previously published. Briefly, the corresponding myeloma cell lines were screened in 1,536-well plates with 500 cells, 5-uL per well for inhibition of cell viability (assessed by measuring ATP levels with CellTiterGlo).\n2. NCATS MIPE 4.0 library of approved and investigational drugs were added using the Kalypsis pin tool. Wells treated with DMSO only for 100% viability and media only for 0% viability were used as controls.\n3. The assay plates were covered and incubated for 48 hours in a 37C, 5% CO2 incubator with controlled humidity.\n4. After 48 hours, CellTilter-GloTM luminescent substrate mix (Promega) reagent was added to the assay plate and plates we incubated for 5 min at room temperature.\n5. Signal was measured as median relative luminescence units on a ViewLux (PerkinElmer) multiplate reader.\n[1] Heske CM, Davis MI, Baumgart JT, Wilson K, Gormally MV, Chen L, Zhang X, Ceribelli M, Duveau DY, Guha R, Ferrer M, Arnaldez FI, Ji J, Tran HL, Zhang Y, Mendoza A, Helman LJ, Thomas CJ. Matrix Screen Identifies Synergistic Combination of PARP Inhibitors and Nicotinamide Phosphoribosyltransferase (NAMPT) Inhibitors in Ewing Sarcoma. Clin Cancer Res. 2017 Dec 1;23(23):7301-7311. doi: 10.1158/1078-0432.CCR-17-1121. Epub 2017 Sep 12. PMID: 28899971; PMCID: PMC6636827.", "units": {"viability (% of DMSO)": "%"}, "values": [
      {"smiles": "CC(C)C(C)C=CC(C)C1CCC2C3=CC=C4CC(O)CCC4(C)C3CCC21C", "note": "(stereo not given)", "viability (% of DMSO)": 148},
      {"smiles": "Clc1ccc(-c2nc3sccn3c2C=NOCc2ccc(Cl)c(Cl)c2)cc1", "viability (% of DMSO)": 152},
      {"smiles": "NS(=O)(=O)c1ccc(NC2=CC(=O)c3ccccc3C2=O)cc1", "Potency": "5.9 µM (active)"},
      {"smiles": "CC=CC(=O)N(CC)c1ccccc1C", "Potency": "29.6 µM (active)"},
      {"smiles": "CN(C[C@@H]1COCCO1)S(=O)(=O)Nc1ccc2ccc3ncc(-c4cnn(C)c4)cc3c(=O)c2c1", "Potency": "2.96 µM (active)"},
      {"smiles": "O=C(O)[C@H]1O[C@H](Oc2cc3oc(-c4ccccc4)cc(=O)c3c(O)c2O)[C@H](O)[C@@H](O)[C@H]1O", "viability (% of DMSO)": 146},
      {"smiles": "COCCOC(=O)C1=C(C)NC2=C(C(=O)CC(c3ccccc3OC)C2)C1c1cccc(O)c1", "note": "(stereo not given)", "Potency": "2.96 µM (active)"},
      {"smiles": "C=C1C(=O)OC2C=C(C)CCC=C(C)CCC12", "note": "(stereo not given)", "Potency": "8.33 µM (active)"},
      {"smiles": "CC(C)n1nc(-c2ccc3oc(N)nc3c2)c2c(N)ncnc21", "Potency": "0.001 µM (active)"},
      {"smiles": "CN1CCN(CCOc2cc(OC3CCOCC3)c3c(Nc4c(Cl)ccc5c4OCO5)ncnc3c2)CC1", "Potency": "4.18 µM (active)"},
      {"smiles": "O=C(O)c1c(Cl)c(Cl)c(Cl)c(Cl)c1-c1c2cc(I)c(=O)c(I)c-2oc2c(I)c(O)c(I)cc12", "Potency": "14.8 µM (active)"},
      {"smiles": "N#Cc1ccc(NC(=O)Nc2ccccc2Br)c2n[nH]nc12", "Potency": "10.5 µM (active)"},
      {"smiles": "CC(C)=CC[C@@H](O)C1=CC(=O)c2c(O)ccc(O)c2C1=O", "Potency": "0.833 µM (active)"},
      {"smiles": "CCNc1cc(NC2CCC(O)CC2)nc(Nc2ccc3c(ccn3Cc3ccccc3)c2)n1", "note": "(stereo not given)", "Potency": "23.5 µM (active)"},
      {"smiles": "NC(CO)(CO)CCc1ccc(Sc2cccc(OCc3ccccc3)c2)cc1Cl", "Potency": "8.33 µM (active)"},
      {"smiles": "NC(=O)c1cccc2[nH]c(-c3ccc([C@H]4CCCN4)cc3F)nc12", "Potency": "14.8 µM (active)"},
      {"smiles": "O=C1C(Cl)=C(NCCN2CCOCC2)C(=O)c2ncccc21", "Potency": "7.43 µM (active)"},
      {"smiles": "CO[C@H]1C=CO[C@@]2(C)Oc3c(C)c(O)c4c(O)c(c5c(c4c3C2=O)NC2(CCN(CC(C)C)CC2)N=5)=NC(=O)C(C)=CC=C[C@H](C)[C@H](O)[C@@H](C)[C@@H](O)[C@@H](C)[C@H](OC(C)=O)[C@H]1C", "Potency": "16.6 µM (active)"},
      {"smiles": "O=C1c2ccccc2-[n+]2ccc3c([nH]c4ccccc43)c21", "Potency": "1.48 µM (active)"},
      {"smiles": "COc1cc(Nc2ncc(F)c(Nc3ccc4c(n3)NC(=O)C(C)(C)O4)n2)cc(OC)c1OC", "Potency": "1.66 µM (active)"},
      {"smiles": "O=C(Nc1ccccc1Br)N[C@@H]1CCN(c2ccc(C(F)(F)F)cn2)C1", "Potency": "18.7 µM (active)"},
      {"smiles": "CNC1CCC(N(Cc2cccc(-c3ccncc3)c2)C(=O)c2sc3c(F)ccc(F)c3c2Cl)CC1", "note": "(stereo not given)", "Potency": "13.2 µM (active)"},
      {"smiles": "CO[C@H]1C[C@@H]2CC[C@@H](C)[C@@](O)(O2)C(=O)C(=O)N2CCCC[C@@H]2C(=O)O[C@H]([C@H](C)C[C@@H]2CC[C@H](OC(=O)C(C)(CO)CO)[C@H](OC)C2)CC(=O)[C@H](C)C=C(C)[C@@H](O)[C@@H](OC)C(=O)[C@H](C)C[C@H](C)C=CC=CC=C1C", "Potency": "20.9 µM (active)"},
      {"smiles": "N#CC(=C(N)Sc1ccccc1N)C(C#N)=C(N)Sc1ccccc1N", "Potency": "20.9 µM (active)"},
      {"smiles": "Nc1ncnc2ccccc12", "viability (% of DMSO)": 143},
      {"smiles": "CC[C@H]1OC(=O)[C@H](C)[C@@H](O[C@H]2C[C@@](C)(OC)[C@@H](O)[C@H](C)O2)[C@H](C)[C@@H](O[C@@H]2O[C@H](C)C[C@H](N(C)C)[C@@H]2O)[C@](C)(O)C[C@@H](C)CN(C)[C@H](C)[C@@H](O)[C@]1(C)O", "viability (% of DMSO)": 139},
      {"smiles": "COc1cc2ncnc(-n3nc(-c4ccccn4)nc3N)c2cc1OC", "Potency": "6.62 µM (active)"},
      {"smiles": "CC1(C)Cc2c(sc(NC(=S)NC(=O)c3ccccc3)c2C(=O)O)CO1", "Potency": "8.33 µM (active)"},
      {"smiles": "N#CC1(c2ccc(NC(=O)c3cccnc3NCc3ccncc3)cc2)CCCC1", "Potency": "14.8 µM (active)"},
      {"smiles": "Clc1ccc(COC(Cn2ccnc2)c2ccc(Cl)cc2Cl)cc1", "note": "(stereo not given)", "Potency": "20.9 µM (active)"},
      {"smiles": "NC(=O)c1ccc2nc(-c3ccc(Oc4ccc(Cl)cc4)cc3)[nH]c2c1", "Potency": "6.62 µM (active)"},
      {"smiles": "O=c1cc(-c2cccc3c2Sc2ccccc2S3)oc(N2CCOCC2)c1", "Potency": "14.8 µM (active)"},
      {"smiles": "CC(C)C[C@H](CC(=O)O)C(=O)N[C@@H](Cc1c[nH]c2ccccc12)C(=O)N[C@@H](C)c1ccccc1", "viability (% of DMSO)": 153},
      {"smiles": "O=c1c(-c2ccc(O)cc2)coc2cc(OC3O[C@H](CO)[C@H](O)[C@H](O)[C@H]3O)cc(O)c12", "note": "(stereo not given in full)", "Potency": "2.64 µM (active)"},
      {"smiles": "O=C1NC(=O)C(=Cc2ccc(-c3ccc(F)cc3)o2)S1", "Potency": "14.8 µM (active)"},
      {"smiles": "COCCOc1nc(-c2ccc(Cl)c(Cl)c2)n(-c2ccc(NC(=O)CCl)cc2)n1", "Potency": "20.9 µM (active)"},
      {"smiles": "CCn1c(C(=O)N(C2CC2)C2CC2)cc2c3c(ncn3C)c(Nc3cc(C)n(C)n3)nc21", "Potency": "29.6 µM (active)"},
      {"smiles": "Cc1nnc(C(C)C)n1C1C[C@H]2CC[C@@H](C1)N2CC[C@H](NC(=O)C1CCC(F)(F)CC1)c1ccccc1", "note": "(stereo not given in full)", "Potency": "23.5 µM (active)"},
      {"smiles": "COc1ccc2cccc(CCNC(C)=O)c2c1", "Potency": "5.26 µM (active)"},
      {"smiles": "Nc1nc(F)nc2c1ncn2[C@@H]1O[C@H](COP(=O)(O)O)[C@@H](O)[C@H]1O", "viability (% of DMSO)": 125}
    ]}
  ]
}
